From PubChem BioAssay (NCI) come the findings set out here.

Structures are written as SMILES. This is part of a sample that, as a whole, favours compounds with a hit. Of some 79,000 tested, about 15% had one in any assay. A number with no mark means an inactive call. The source made the active and inactive calls. Cut-off read from the data, not from the text of the source: active = growth inhibition above about 70%; inactive = the rest.

The assay can be described thus: NCI Yeast Anticancer Drug Screen. Data for the wt1 strain (AID 149).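 Note: 0% = growth of vehicle-treated wt1 cultures.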 Conditions: S. cerevisiae wt1 strain (SPY 50644) growth inhibition, active compounds read high. The procedure: Growth inhibition of yeast strains with defined genetic alterations is measured as a screen for potential anti-cancer activity. Selected strains with alterations in DNA damage repair or cell cycle control were exposed to compounds and growth inhibition was measured relative to vehicle treated controls. The strain used in this assay is wt1

Turning to `COC(=O)C1(C)CCc2c(ccc3ccccc23)C1=O` (stereo not given), the growth inhibition (at 1.2 µM) was 0%; the growth inhibition (at 3.7 µM) was -2%; the growth inhibition (at 11.0 µM) is -3%; the growth inhibition (at 33.0 µM) is -2%; the growth inhibition (at 100.0 µM) is -13%.

For the compound `N#CC(=Nc1ccccc1F)Nc1ccccc1F`, the growth inhibition was -5% (at 1.2 µM); -3% (at 3.7 µM); -11% (at 11.0 µM); -10% (at 33.0 µM); -7% (at 100.0 µM).

As to `CCOC1Oc2ccccc2-c2nc(N)ncc21` (stereo not given), the growth inhibition (at 1.2 µM) was -4%; the growth inhibition (at 3.7 µM) is -1%; the growth inhibition (at 11.0 µM) was 1%; the growth inhibition (at 33.0 µM) was -1%; the growth inhibition (at 100.0 µM) is -14%.

With `S=C1SCN(C2CCCCC2)CN1C1CCCCC1`, the growth inhibition is -21% (at 1.2 µM); -29% (at 3.7 µM); -29% (at 11.0 µM); -21% (at 33.0 µM); 40% (at 100.0 µM).

On to `CCO/C(C)=C(/C#N)C(N)=S`, for which the growth inhibition is -1% (at 1.2 µM); -2% (at 3.7 µM); 0% (at 11.0 µM); 0% (at 33.0 µM); 1% (at 100.0 µM).

Consider `COC(=O)CC1(O)C(/C=C/c2ccccc2)C(C(=O)OC)C(=O)C(C(=O)OC)C1C(=O)OC` (stereo not given), for which the growth inhibition is, setting by setting: (at 1.2 µM) 1%; (at 3.7 µM) 1%; (at 11.0 µM) 1%; (at 33.0 µM) -1%; (at 100.0 µM) -1%.

For the compound `CCOC(=O)c1ccc(NC(=O)O/N=C(/Cl)C(C)C)cc1`, the growth inhibition (at 1.2 µM) was -1%; the growth inhibition (at 3.7 µM) was -6%; the growth inhibition (at 11.0 µM) is -11%; the growth inhibition (at 33.0 µM) was -14%; the growth inhibition (at 100.0 µM) was 97% (active).

With `C[CH2][Sn]([CH2]C)([O]C(=O)C(N)Cc1ccccc1)[O]C(=O)C(N)Cc1ccccc1` (stereo not given), the growth inhibition (at 1.2 µM) is 1%; the growth inhibition (at 3.7 µM) is 1%; the growth inhibition (at 11.0 µM) is 14%; the growth inhibition (at 33.0 µM) was 19%; the growth inhibition (at 100.0 µM) is 54%.
